From PubChem BioAssay AID521 (Sanford-Burnham Center for Chemical Genomics, 2006)
Screen size: about 110,000 compounds; about 730 (0.66%) were called active. For the sample, actives were picked, then their nearest neighbours and some compounds at random. A number with no mark means an inactive call. Cut-off read from the data, not from the text of the source: active = inhibition above about 50%; inconclusive = no clear call, values can overlap the other calls; inactive = below that.

The molecules below were run against Tyrosine-protein phosphatase non-receptor type 7 (Homo sapiens) (UniProt P35236) (assay: HePTP tyrosine phosphatase activity blockers – biochemical, absorbance, leukemia target, primary screen (AID 521;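 note: plate controls were vehicle for no effect and reference inhibitor for full effect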)). Conditions: recombinant HePTP phosphatase activity, OD absorbance; at 20 µM; active compounds read high.
Chain of Tyrosine-protein phosphatase non-receptor type 7 (Homo sapiens) (P35236 whole entry, looked up): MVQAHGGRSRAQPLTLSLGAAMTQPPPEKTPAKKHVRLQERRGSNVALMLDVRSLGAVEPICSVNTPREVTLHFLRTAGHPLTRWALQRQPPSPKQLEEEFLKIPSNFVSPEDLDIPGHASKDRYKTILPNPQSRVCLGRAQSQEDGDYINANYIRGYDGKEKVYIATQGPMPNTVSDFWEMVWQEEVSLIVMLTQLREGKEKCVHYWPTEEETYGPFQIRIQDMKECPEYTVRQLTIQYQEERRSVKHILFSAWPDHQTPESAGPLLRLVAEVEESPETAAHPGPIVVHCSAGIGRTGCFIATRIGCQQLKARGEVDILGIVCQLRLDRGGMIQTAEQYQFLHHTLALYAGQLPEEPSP
Work on `O=C(Nc1cccc(I)c1)c1ccc2c(c1)C(=O)N(CC1CCCO1)C2=O` (configuration not stated) yielded an inhibition of 6.2%.
With `COCCCNC(=O)COc1cc(C)c(Cl)c(C)c1` the inhibition was 5.1%.
Molecule `CCCCOC(=O)Nc1nnc(-c2ccco2)s1` has an inhibition of -8.6%.
With `Cc1ccc(N(Cc2ccc(C(=O)N3CCCCC3)cc2)S(C)(=O)=O)cc1C` the inhibition was 13.9%.
`CC1(C)Cc2ccccc2C(N/N=C/c2c(O)ccc3ccccc23)=N1` was tested, and the inhibition was 5%.
With `Cc1cc(C)c(NC(=O)C(C)Sc2nnc(-c3cccc(F)c3)n2-c2ccccc2)c(C)c1` (configuration not stated) the inhibition was -3.5%.
Work on `O=C(CN1C(=O)/C(=C/c2ccccc2F)SC1=S)Nc1ccccc1F` yielded an inhibition of -14.9%.
Molecule `Cc1ccc(C(=O)Nc2ccccc2C(=O)NC2CCCCCC2)cc1` has an inhibition of 2.4%.
`COC(=O)c1sc(NC(=O)C2CCCCC2)c(C#N)c1C` was tested, and the inhibition was 103% (active).
With `O=C(Nc1ccc(OC(F)(F)F)cc1)c1cnn2c(C(F)(F)F)cc(-c3ccco3)nc12` the inhibition was 0.1%.
With `COc1cc(C(=O)N2CCC(Cc3ccccc3)CC2)c([N+](=O)[O-])cc1OC` the inhibition was -4.3%.
With `CCOc1cc(C(=O)Nc2cccc(F)c2)cc(OCC)c1OCC` the inhibition was 104% (active).
`COC(=O)CCN(C(=O)c1ccc(F)cc1)c1ccccn1` was tested, and the inhibition was -21.6%.
`O=C(Nc1ccc(I)cc1)c1ccc2nccnc2c1` was tested, and the inhibition was 8.3%.
Work on `C/C(=C\C(=O)c1ccc(Br)cc1)Nc1ccccc1O` yielded an inhibition of -2%.
`Cc1ccc(N(CC(O)CN2CCCC2)S(=O)(=O)c2ccccc2)cc1` (configuration not stated) showed an inhibition of -3.8%.
`COc1ccccc1NCN1C(=O)S/C(=C/c2ccccc2F)C1=O` was tested, and the inhibition was -9.9%.
`Cc1cc(C)c2nc3s/c(=C\c4ccc(-c5ccccc5C(=O)O)o4)c(=O)n3c2c1` was tested, and the inhibition was 103% (active).
Work on `Cc1cccc(NC(=O)c2ccc(NC(=O)COc3ccc(Cl)cc3Cl)cc2)c1` yielded an inhibition of 6.4%.
`Cc1cccc(N(CC(O)CN(C)C)S(=O)(=O)c2ccccc2)c1` (configuration not stated) showed an inhibition of -7.9%.
Work on `Cc1ccc(-c2cc(C(=O)Nc3ccccc3)c3ccccc3n2)cc1` yielded an inhibition of 9.3%.
`Cc1[nH]n(-c2ccccc2)c(=O)c1/C=N/N(C)C` was tested, and the inhibition was -5.9%.
Work on `COc1cc(/C=c2\sc3nc4c(C)cc(C)cc4n3c2=O)cc(Br)c1O` yielded an inhibition of 5.3%.
`CC(=O)c1ccc(NS(=O)(=O)c2ccccc2[N+](=O)[O-])cc1` showed an inhibition of 3%.
`CC1=NN(c2ccc(S(N)(=O)=O)cc2)C(=O)/C1=C\c1ccc(-c2ccc(Cl)c(C(=O)O)c2)o1` was tested, and the inhibition was 9.9%.
In the case of `CCOc1ccccc1NC(=O)c1c(NC(=O)c2ccco2)sc2c1CCC(C)C2` (configuration not stated), the inhibition is reported as 4.6%.
In the case of `O=C1C=CC2=C3Oc4c(ccc5cc(O)ccc45)C(c4ccccc4C(=O)O)C3C=CC2=C1` (configuration not stated), the inhibition is reported as 103% (active).
`COc1cccc(C(O)c2nc3ccccc3n2C)c1` (configuration not stated) was tested, and the inhibition was -6.5%.
With `Cc1ccc(-c2cc(C(=O)N3CC(C)CC(C)C3)c3ccccc3n2)cc1C` (configuration not stated) the inhibition was -17%.
`CN(N)c1nc(N2CCCC2)nc(N2CCCC2)n1` was tested, and the inhibition was -2.9%.
Molecule `O=C(CCCN1C(=O)/C(=C/c2ccccc2)SC1=S)Nc1ccccc1C(=O)O` has an inhibition of 10.4%.
With `ONC(=Nc1ccc2c(c1)OCO2)C(=Nc1ccc2c(c1)OCO2)NO` the inhibition was -7.5%.
With `O=C1NC(c2ccc(Br)cc2)=N/C1=C/c1ccccc1` the inhibition was -7.8%.
With `O=[N+]([O-])c1ccc(C2SCCN2S(=O)(=O)c2ccc3ccccc3c2)cc1` (configuration not stated) the inhibition was 6.4%.
`COc1ccc(/C=C2\SC(=Nc3ccc(F)cc3)NC2=O)cc1OC` was tested, and the inhibition was 25.3%.
With `COC(=O)c1ccccc1NC(=O)c1ccc(Cl)cc1` the inhibition was 72.5% (active).
With `CCOC(=O)C1=C(C)N=c2s/c(=C\c3ccc4c(c3)OCO4)c(=O)n2C1c1ccc(OC)c(Br)c1` (configuration not stated) the inhibition was 3.8%.
With `COc1ccc(C2SCCN2C(=O)c2cc3ccccc3oc2=O)cc1` (configuration not stated) the inhibition was -6.8%.
With `O=C(Nc1cccc(NC(=O)c2ccc(Cl)cc2Cl)c1)c1ccc(-c2ccc([N+](=O)[O-])cc2)o1` the inhibition was 5.5%.
In the case of `Cc1ccc(NC(=O)c2cnn(-c3ccccc3)c2NC(=O)c2ccccc2Cl)cc1C`, the inhibition is reported as 103% (active).
In the case of `O=C(NC(=O)C(Cl)(Cl)Cl)Nc1ccc(Cl)c(Cl)c1`, the inhibition is reported as 3.7%.
`COc1cc(/C=C2/SC(=S)N(C)C2=O)cc([N+](=O)[O-])c1O` gave an inhibition of 6.6%.
`Cc1ccc(-c2csc(NC(=O)c3ccc(Cl)cc3)n2)cc1` was tested, and the inhibition was 7%.
For `COC(=O)c1ccccc1NC(=O)COc1cccc2ccccc12`, the inhibition was 3.5%.
Molecule `COc1cc2c(cc1NC(=O)c1c(-c3c(F)cccc3Cl)noc1C)oc1ccccc12` has an inhibition of -5.8%.
Molecule `CCOc1ccc(-c2cc(C(=O)Nc3cccc([N+](=O)[O-])c3)c3ccccc3n2)cc1` has an inhibition of 11.5%.
`O=[N+]([O-])c1ccc(N2CCN(CCO)CC2)cc1NC(c1ccccc1)c1ccccc1` gave an inhibition of -10.6%.
In the case of `Cc1ccc(C)c(-c2cc(C(=O)NN)c3ccccc3n2)c1`, the inhibition is reported as 5%.
In the case of `O=C1NC(=S)N/C1=C/c1ccc(-c2cccc(Br)c2)o1`, the inhibition is reported as 3.7%.
`CCOC(=O)c1ccc(N2NC(=O)/C(=C/c3ccc(Br)cc3)C2=O)cc1` was tested, and the inhibition was 6.5%.
With `O=C(Nc1cccc(Br)c1)C(=O)NC1CCCC1` the inhibition was -7.9%.
Work on `COc1ccc(-c2noc(-c3ccc(Br)cc3)n2)cc1` yielded an inhibition of -4.6%.
